Compounds without any hit were thinned out: in the full panel of roughly 83,000, 20% have a hit.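 Plates (96-well) were seeded with cells, treated with compound at one concentration, and incubated for 48 hours before percent growth was determined.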 Values without a mark were called inactive. Activity calls are given as the source filed them. Rule for the calls: active = growth percent below 10; inactive = the rest.
System: HL-60(TB) leukemia
Experiment: NCI-60 one-dose screen, 48 h (100 = growth as untreated, 0 = no growth, -100 = all killed)
Settings: 10 µM unless noted

SMILES | growth
COc1cccc(/C=C/c2c(C(=O)O)cccc2[N+](=O)[O-])c1OC | 97.4%
O=C(/C=C/c1ccc(Br)cc1)c1ccccc1 | 81.5%
O=C(C[C@@H](C(=O)NCc1cccc(C(F)(F)F)c1)N1C(=O)[C@@H](N2C(=O)OC[C@@H]2c2ccccc2)[C@H]1/C=C/c1ccccc1)NC1CCN(Cc2ccccc2)CC1 | 55.3%
O=C(Nc1ccccc1)Nc1ccccc1CNc1nc(Nc2ccc(OCCN3CCCC3)cc2)ncc1Cl | -31.2% (active)
CCOC(=O)C(=Cc1ccc(C#N)cc1)C(=O)OCC | -33.2% (active)
NNC(=O)CCCCl | 102%
C[C@]12CC[C@@H]3c4ccc(OS(=O)(=O)O)cc4CC[C@H]3[C@@H]1CC[C@@H]2NS(=O)(=O)c1ccc(-c2ccccc2)cc1 | 43.9%
S=C(S)OCN1CCOCC1 | 106%
O=C1C(Br)=CC2C1C1C3CCC3C2(Br)C12OCCO2 (centres undefined) | -6.23% (active)
COc1ccc(-c2cc(-c3cc(OC)ccc3O)[nH]c(=O)c2C#N)cc1 | 16.9%
Cn1c(COC(=O)NCCn2ccnc2)nc2c(N3CCOCC3)nc(-c3ccccc3)nc21 | -37.5% (active)
CN(/C(N)=N/N=C/c1c2ccccc2cc2ccccc12)C1CCCCC1 | 35.4%
Cn1c(I)c(C#CCO[Si](C)(C)C(C)(C)C)c(=O)[nH]c1=O | -41.2% (active)
NC(=O)c1ccccc1OCC(=O)Nc1ccc(Cl)c(Cl)c1 | 86.4%
S=C=Nc1ccc2ccccc2c1 | 91.7%
N#CC1C(C#N)C(C(=O)c2ccc(Br)cc2)N2c3ccccc3C=CC12 (centres undefined) | 94.3%
O=C(O[C@@H]1Cc2c(O)cc(O)cc2O[C@@H]1c1cc(O)c(O)c(O)c1)c1cc(O)c2c(c1)OCO2 | 91.1%
Cc1ccccc1NC(=O)CN(C)C | 87.9%
Cc1ccc2nc(NC(=O)CSc3nc(Nc4ccc([N+](=O)[O-])cc4)c(C#N)c(-c4ccccc4)n3)sc2c1 | 95.2%
COc1cc(-c2nn(-c3ccc(Br)cc3)cc2CO)ccc1O | 74.8%

SMILES | growth
Clc1nc(-c2ccccn2)nc2sc3c(c12)CCCCCC3 | 96%
Clc1ccc(C2=Nn3c(nnc3-c3cc(Cl)cc(Cl)c3Cl)SC2)cc1 | -15% (active)
CN1CCN(Cc2ccc(NC(=O)c3[nH]ncc3Nc3cc(OC4CCCC4)ncn3)cc2)CC1 | -12.7% (active)
COc1ccc(C2=NN(C=O)C(c3cccc(Nc4ccnc5cc(Cl)ccc45)c3)C2)cc1 (centres undefined) | -13.1% (active)
COc1ccc(-c2nc3ccc(Cc4ccc5nc(-c6ccc(OC)cc6)[nH]c5c4)cc3[nH]2)cc1 | 9.66% (active)
N#C/C(=C\c1ccc(-c2ccccc2F)o1)c1nc(-c2ccco2)cs1 | 91.2%
NC1=NC(c2ccccc2OS(=O)(=O)c2ccc(Br)cc2)n2c(nc3ccccc32)N1 (centres undefined) | 69.7%
O=C(Nc1ccc(Nc2ncnc3sc4c(c23)CCOC4)cc1)Nc1ccc(Cl)c(C(F)(F)F)c1 | 98.9%
COc1ccc2c(c1)c(-c1nc(-c3c[nH]c4ccncc34)cs1)cn2C | -61.5% (active)
O=C(Nc1ccc(F)cc1)c1ccc(C(=O)Nc2ccc(F)cc2)cc1 | 107%
Clc1ccc2c(NCCCCNc3nc(N4CCCCC4)nc4ccccc34)ccnc2c1 | -69% (active)
O=C(Oc1cccc2ccccc12)c1ccccc1C(=O)c1ccccc1 | -8.79% (active)
COc1ccc(-c2c(N)n[nH]c2-c2cc3c(c(OC)c2OC)OCO3)cc1 | 63.1%
COc1cc(-c2cccc([N+](=O)[O-])c2)c(-c2nc(-c3ccccc3)c(-c3ccccc3)n2C2CC2)cc1OC | 9.63% (active)
Nc1cc2[nH]c(=O)c3ccccc3c2cc1Br | 125%
CCN(CC)CC(C)(C)C(=O)/C=C/c1ccccc1 | 26.2%
Cc1ccc(Nc2cc(C)nc(NCCCNc3ccnc4cc(Cl)ccc34)n2)cc1 | -73% (active)
Oc1ccc(Nc2ccc3ccccc3c2)cc1 | 54.9%
c1ccc(-c2n(Cc3ccc4ccccc4n3)c3ccccc3[n+]2Cc2ccc3ccccc3n2)cc1 | -54% (active)

— PubChem BioAssay (NCI)
